In PubChem BioAssay AID1611 (NINDS Approved Drug Screening Program, 2009):

Experiment: inducers of human heat shock response, cell-based, HSE luciferase (AID 1611)
Details: human cells, HSE-luciferase heat shock reporter; stronger effect = higher value
In the case of O=C(O)CCC(=O)c1ccc(-c2ccccc2)cc1, the fold change is reported as 1.02. Molecule C[N+](C)(C)CCO has a fold change of 0.93. CCN(CC)CCCC(C)Nc1c2ccc(Cl)cc2nc2ccc(OC)cc12 (stereo not given) showed a fold change of 0.97. Molecule CN(C)C(=O)Oc1ccc[n+](C)c1 has a fold change of 1.31. In the case of COc1ccc2cc([C@H](C)C(=O)O)ccc2c1, the fold change is reported as 0.71. For CCN(CC)C(=O)c1cccc(C)c1, the fold change was 0.91. CCCCCC(=O)O[C@]1(C(C)=O)CCC2C3CCC4=CC(=O)CC[C@]4(C)C3CC[C@@]21C (stereo not given in full) showed a fold change of 1.47. Work on Cc1ccccc1OCC(O)CO (stereo not given) yielded a fold change of 0.73. Molecule CCN(CC)CCOC(=O)C(c1ccccc1)C1CCCCC1 (stereo not given) has a fold change of 1.12. Work on Oc1cccc(O)c1 yielded a fold change of 1.06. In the case of C=C[C@H]1CN2CC[C@H]1C[C@@H]2[C@H](O)c1ccnc2ccc(OC)cc12, the fold change is reported as 1.63. In the case of CC[C@H]1CN2CCc3cc(OC)c(OC)cc3C2C[C@@H]1CC1NCCc2cc(OC)c(OC)cc21 (stereo not given in full), the fold change is reported as 0.89. For Nc1cc(-c2ccncc2)c[nH]c1=O, the fold change was 1.16. For CC(=O)OCC1=C(C(=O)O)N2C(=O)[C@@H](NC(=O)CSc3ccncc3)[C@H]2SC1, the fold change was 0.82. In the case of CCN(CC)CCNC(=O)c1cc(Br)c(N)cc1OC, the fold change is reported as 1.36. CC(=O)OCC1=C(C(=O)O)N2C(=O)[C@@H](NC(=O)Cc3cccs3)[C@H]2SC1 showed a fold change of 1.09. In the case of Nc1ccc(S(=O)(=O)Nc2cnc3ccccc3n2)cc1, the fold change is reported as 1.17. With COc1ccc2cc3[n+](cc2c1OC)CCc1cc2c(cc1-3)OCO2 the fold change was 1.07. CCN(CC)CC(=O)Nc1c(C)cccc1C showed a fold change of 0.78. For CC(=O)O[C@H]1C[C@@]2(C)[C@@H](C[C@@H](O)C3[C@]2(C)CC[C@H]2[C@H](C)[C@H](O)CC[C@]32C)/C1=C(/CCC=C(C)C)C(=O)O (stereo not given in full), the fold change was 1. With CC(C)(C)NC[C@@H](O)COc1nsnc1N1CCOCC1 the fold change was 0.87. Work on N=c1nc(N2CCCCC2)cc(N)n1O yielded a fold change of 0.77. In the case of Cc1cccc(Nc2ccccc2C(=O)O)c1C, the fold change is reported as 1.2. CCOc1ccc2c(c1)C(C)=CC(C)(C)N2 gave a fold change of 1.18. COc1c(C)c2c(c(O)c1C/C=C(\C)CCC(=O)O)C(=O)OC2 gave a fold change of 0.85. With CC1=CC(=O)c2ccccc2C1=O the fold change was 0.86. CC1(C)O[C@@H]2CC3C4C[C@H](F)C5=CC(=O)C=CC5(C)C4C(O)CC3(C)[C@]2(C(=O)CO)O1 (stereo not given in full) gave a fold change of 1.4. With CN1CCN(C(c2ccccc2)c2ccc(Cl)cc2)CC1 (stereo not given) the fold change was 1.12. For NCCCCC(N)C(=O)NC(Cc1ccc(O)cc1)C(=O)NC(CCCCN)C(=O)O (stereo not given), the fold change was 0.95. With CN1CCc2cccc3c2C1Cc1ccc(O)c(O)c1-3 (stereo not given) the fold change was 0.71. For CCN1CCCC(OC(=O)C(c2ccccc2)c2ccccc2)C1 (stereo not given), the fold change was 0.74. Work on CCn1cc(C(=O)O)c(=O)c2ccc(C)nc21 yielded a fold change of 0.98. Cn1c(=O)c2c(ncn2CC(O)CO)n(C)c1=O (stereo not given) gave a fold change of 1.13. Work on CCCCCC(C)N (stereo not given) yielded a fold change of 1.8. For Cn1c(=O)c2[nH]cnc2n(C)c1=O, the fold change was 1.18. For Cc1cc(-c2ccccc2)nnc1NCCN1CCOCC1, the fold change was 0.98. With CCCc1ncc(C[n+]2ccccc2C)c(N)n1 the fold change was 1.19. For COC1=C2C[C@@H](C)C[C@H](OC)[C@H](O)[C@@H](C)/C=C(\C)[C@@H](OC(N)=O)[C@H](OC)/C=C\C=C(/C)C(=O)NC(=CC1=O)C2=O, the fold change was 1.05. Work on C[C@](N)(Cc1ccc(O)c(O)c1)C(=O)O yielded a fold change of 0.74. With NNCCc1ccccc1 the fold change was 0.93.
